Experimental data: PubChem BioAssay AID720711 (National Center for Advancing Translational Sciences (NCATS), 2013)
Out of some 360,000 compounds screened, about 290 (0.081%) were called active. The sample holds actives, similar compounds and a random draw of the others, so the mix is not that of the screen. Unmarked numbers belong to inactive results. The call rests on the fitted dose curve; in most records, active means well fitted activation curve with a large enough effect; inconclusive means small, poorly fitted or top-dose-only effect; inactive means no such curve, though single readings can be large or run the other way.

Target: Rap guanine nucleotide exchange factor 4 (Homo sapiens) (UniProt Q8WZA2)
Assay: qHTS for Agonist of cAMP-regulated guanine nucleotide exchange factor 4 (EPAC2): primary screen; further: nearly all actives have a fitted effect of over 50% in size
Conditions: biochemical qHTS; Potency: EPAC2 activation; series mostly up to 154 µM; activation: at the top concentration
In short: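 In this primary screen, activation is scored as increased exchange of BODIPY-GDP from Rap1B by 100 nM EPAC2, with 50 uM GDP as competitor. Signal is normalized to the 6.5 mM cAMP agonist control.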
Potency means the concentration at half of the fitted maximal effect.

Sequence of Rap guanine nucleotide exchange factor 4 (Homo sapiens) (Q8WZA2 whole entry, looked up): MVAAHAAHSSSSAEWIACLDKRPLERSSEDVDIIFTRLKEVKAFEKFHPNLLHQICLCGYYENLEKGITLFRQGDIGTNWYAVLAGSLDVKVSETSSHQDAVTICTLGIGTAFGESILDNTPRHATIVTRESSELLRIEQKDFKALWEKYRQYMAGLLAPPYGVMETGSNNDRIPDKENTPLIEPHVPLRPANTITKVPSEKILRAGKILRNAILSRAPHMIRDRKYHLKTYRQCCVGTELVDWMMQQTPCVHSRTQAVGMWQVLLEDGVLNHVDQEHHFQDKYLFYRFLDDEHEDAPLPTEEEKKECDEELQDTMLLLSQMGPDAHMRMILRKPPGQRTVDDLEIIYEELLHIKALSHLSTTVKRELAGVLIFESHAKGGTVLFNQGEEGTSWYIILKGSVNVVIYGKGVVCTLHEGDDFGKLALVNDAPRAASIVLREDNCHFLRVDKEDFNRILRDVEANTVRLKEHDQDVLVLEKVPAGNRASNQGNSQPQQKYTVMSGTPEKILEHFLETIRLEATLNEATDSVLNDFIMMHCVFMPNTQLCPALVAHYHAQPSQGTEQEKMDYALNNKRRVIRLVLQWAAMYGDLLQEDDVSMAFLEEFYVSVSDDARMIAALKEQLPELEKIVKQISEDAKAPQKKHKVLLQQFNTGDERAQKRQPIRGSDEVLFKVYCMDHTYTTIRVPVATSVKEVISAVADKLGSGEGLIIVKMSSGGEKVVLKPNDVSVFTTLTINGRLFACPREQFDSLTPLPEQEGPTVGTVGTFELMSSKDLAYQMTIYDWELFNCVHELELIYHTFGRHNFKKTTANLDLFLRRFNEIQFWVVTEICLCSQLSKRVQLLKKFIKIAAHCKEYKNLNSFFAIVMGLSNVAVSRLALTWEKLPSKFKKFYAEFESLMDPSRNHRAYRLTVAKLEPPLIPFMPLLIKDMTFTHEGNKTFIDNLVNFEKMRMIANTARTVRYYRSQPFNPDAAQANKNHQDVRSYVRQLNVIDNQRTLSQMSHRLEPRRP

Compound	activation [%]	Potency
COc1cccc(C2CC(c3cccs3)=NN2C(=O)CSC2=NCCS2)c1OC (stereo not drawn)	2.74	
CCOC(=O)NC(C(F)(F)F)(C(F)(F)F)P(=O)(c1ccccc1)c1ccccc1	3.46	
C=C1C(=O)OC2C1CCC(C)=CCCC1(C)OC21 (stereo not drawn)	8.7	
CN(CC(=O)NCc1ccncc1)S(=O)(=O)c1ccc(Br)cc1	5.36	
CC1Cc2ccccc2N1S(=O)(=O)c1c(N)n(C)c(=O)n(C)c1=O (stereo not drawn)	2	
O=C(Cn1nnc2ccccc2c1=O)NCc1ccc(Cl)cc1	6.7	
CCC1C(C#N)=C(SC)NC2=C1C(=O)CC(C)(C)C2 (stereo not drawn)	-8.31	
CCN(CC(=O)Nc1cccc(S(N)(=O)=O)c1)Cc1nc2ccccc2c(=O)[nH]1	5.9	
Nc1nnc(SCCN2C(=O)c3ccccc3S2(=O)=O)s1	0.234	
Cc1ccc(N=Cc2c(O)n(-c3nccs3)c(=O)c3ccccc23)c(C)c1		70.8 µM (active)
NC(=O)COc1ccc(NC(=O)c2ccccc2-c2ccccc2)cc1	7.82	
CCN(CC)C(=O)CSC(Nc1cccc(F)c1)=C(C#N)C#N	2.9	
Nc1ccc2nn(-c3ccc(Cl)cc3)nc2c1	4.88	
COc1cc(C(=O)NCC(=O)NCCSc2ccc(Br)cc2)cc(OC)c1OC	1.02	
O=C1/C(=C/c2coc3ccc(O)cc3c2=O)SC(=S)N1c1ccccc1	1.65	
COc1ccc2c(CC(=O)OCC(=O)NC(N)=O)coc2c1	-1.07	
COCCNC(=O)C1C(=O)Nc2ccccc2C(=O)N1c1ccc2c(c1)OCCO2 (stereo not drawn)	2.51	
COCc1[nH][nH]c(=O)c1C=Nc1ccc(F)cc1F	-5.77	
CCOC(=O)c1cc2n(c1N)-c1ccccc1C2=O		89.1 µM (active)
CCOc1cccc(C(=O)Nc2cnn(Cc3ccccc3)c2)c1	-18.9	

Compound	activation [%]	Potency
COc1ccc(-c2[nH][nH]c(=O)c2NC(=O)c2ccc([N+](=O)[O-])cc2)cc1	2.41	
COC(=O)[C@@]12C[C@@H](CC(=O)NCCCCc3ccccc3)C(=O)N(Cc3ccccc3)C1=CCC(C)(C)C2	6.14	
COc1ccc(CNC(=O)c2ccc(-c3cccnc3)c3ccoc23)cc1OC	5.81	
N#CCCn1cnc2ccccc21	5.55	
COCCNc1nc2nonc2nc1N(C)Cc1ccc(C)cc1	-4.18	
CN1C(CC(=O)Nc2ccc(Br)cc2)c2ccccc2CC1(C)C (stereo not drawn)	2.28	
Cc1ccc(S(=O)(=O)N2[C@@H](Cc3ccccc3)CO[C@H]2CC(=O)OCc2ccccc2)cc1	12.3	
CCOC(=O)c1sc(NC(=O)C2CSC3(C)CCC(=O)N23)nc1C (stereo not drawn)	-1.26	
CCOC(=O)/C(C#N)=C/c1ccc(N2CCN(Cc3ccccc3)CC2)cc1		89.1 µM (active)
O=[N+]([O-])c1ccc(CN2CC(N3CCC(c4ccccc4)CC3)CS2(=O)=O)cc1 (stereo not drawn)	12.6	
COCC(=O)N1CCc2ccc(NC(=O)c3ccccc3Cl)cc2C1	5.51	
CN(CCOc1ccc(Br)cc1)CC(=O)Nc1cccc(S(=O)(=O)NC2=NCCC2)c1	8.89	
Cc1cccc(OCc2nnc(SCc3nc4cc(C(F)(F)F)ccc4c(=O)[nH]3)o2)c1	-6.74	
CC(C)N1C(=S)SC(C)(C)C1n1oc(=O)n(-c2ccc(Cl)c(Cl)c2)c1=O (stereo not drawn)	16.2	
CCc1noc(C)c1C(=O)N1CCCC(N2CCN(c3ccc(F)cc3)CC2)C1 (stereo not drawn)	7.4	
Nc1nnc(SCC(=O)OCc2ccc(Cl)c(Cl)c2)s1	14.8	
CCCN(CC(=O)Nc1ccc(C(N)=O)cc1)CC(=O)Nc1ccccc1C	3.61	
COc1ccc(S(=O)(=O)NC(CC(=O)NCc2ccccc2OC)c2ccco2)cc1 (stereo not drawn)	-3.25	
Cc1cccc(-n2c(O)c(C=Nc3ccccc3N)c(=O)[nH]c2=O)c1	-14.7	
Cc1nn(C(C)C(=O)NCCC2=CCCCC2)c(=O)c2nn(-c3ccccc3)c(C)c12 (stereo not drawn)	7.66	

Compound	activation [%]	Potency
O=C(Nc1ccc(Br)cn1)C1CCN(S(=O)(=O)c2cccs2)CC1	3.39	
CCOC(=O)[C@]12CCCC=C1N(CCC1=CCCCC1)C(=O)[C@H](CC(=O)N1CCCCC1)C2	0.794	
COC(=O)Cc1csc(/N=C/c2c(O)n(-c3cccc(C(F)(F)F)c3)c(=O)c3ccccc23)n1	-10.4	
CC(=O)[C@@]12O[C@@H]1C[C@H]1[C@@H]3CC[C@H]4C[C@@H](O)CC[C@]4(C)[C@H]3CC[C@@]12C	7.28	
COc1ccc(NC(=O)C(=O)NCC(c2ccco2)N2CCc3ccccc3C2)cc1 (stereo not drawn)	6.48	
CC(C)(C)OC(=O)NC(Cc1ccccc1)C(=O)NC(CSC1CCCCO1)C(=O)NN (stereo not drawn)	-5.29	
O=C(COC(=O)c1c(Cl)cccc1Cl)Nc1cccc(S(=O)(=O)NC2=NCCCCC2)c1	5.96	
COc1ccc(S(=O)(=O)NCC(c2ccco2)N2CCOCC2)cc1 (stereo not drawn)	11.6	
CC(=O)c1nc(N2C(=O)C3CC=C(C)CC3C2=O)sc1C (stereo not drawn)	10.3	
Cc1nnc(N(Cc2ccco2)C(=O)c2ccno2)s1	2.05	
COc1ccc(C(=O)Nc2nc(-c3ccc(OC)cc3)c(-c3ccc([N+](=O)[O-])cc3)s2)cc1		112 µM (active)
Cc1ccc(NC(=S)N2CCCC(c3ccccc3)=N2)cc1	11.6	
Cc1ccccc1C#CC1=CC(=O)CC(C)(C)C1	7.28	
Nc1ccccc1/C=N\N=C/c1ccccc1N	3.13	
CN(CCc1ccccn1)C(=O)c1ccc(OC2CCN(CCc3ccccc3)CC2)cc1	-1.49	
O=C1CCc2cc(S(=O)(=O)N3CCC(C(=O)NCc4ccccc4Cl)CC3)ccc2N1	-0.988	
COCC1CCN(C(=O)C2CCC(=O)N(CC3CCCCC3)C2)CC1 (stereo not drawn)	-4.29	
CCc1ccccc1N(CC(=O)NCC1CCCO1)C(=O)CCC(=O)Nc1nccs1 (stereo not drawn)	2.7	
